The values that follow come from PubChem BioAssay.

Experiment [1] addresses NADPH oxidase 4 (Homo sapiens) (UniProt Q9NPH5). The experiment in a line: compounds shifting NOX4 Amplex Red fluorescence – cell-based, HEK293-NOX4, tetracycline-induced, NOX inhibitor project, primary screen (AID 1160). Particulars: HEK293-NOX4, Amplex Red H2O2 fluorescence, 45 min; higher = more signal, called active from +8 up or from −8 down.
Experiment [2] addresses NADPH oxidase 5 (Homo sapiens) (UniProt Q96PH1). The experiment in a line: compounds shifting NOX5 Amplex Red fluorescence – cell-based, HEK293-NOX5, NOX inhibitor project, primary screen (AID 1161). Particulars: HEK293-NOX5, ionomycin, 45 min, higher = more signal.
Experiment [3] can be described thus: compound effects on lung adenocarcinoma cell viability – A549, calcein-AM fluorescence, 48 h, basal, profiling panel (AID 1162). Further: test concentration not given here. The settings on record: higher = more signal.
The nature of experiment [4]: compound effects on differentiated 3T3-L1 adipocyte viability – cell-based, 3T3-L1 adipocytes, calcein-AM fluorescence, 48 h, basal, profiling panel (AID 1163). Further: test concentration not given here. Particulars: 3T3-L1 adipocytes viability, higher = more signal.
Experiment [5] can be described thus: compound effects on hepatocellular carcinoma cell viability – HepG2, calcein-AM fluorescence, 48 h, basal, profiling panel (AID 1164). Further: test concentration not given here. The settings on record: higher = more signal.
Experiment [6] is described as follows: compound effects on multiple myeloma cell viability – MM1S, calcein-AM fluorescence, 48 h, basal, profiling panel (AID 1165).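 Further: viability of MM1S multiple myeloma cells under basal unstimulated conditions; test concentration not given here.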 The settings on record: higher = more signal.
The nature of experiment [7]: calcein-AM signal in unstimulated myeloma cells – cell-based, calcein-AM fluorescence, 48 h, PK04 Diversity Set, profiling panel (AID 1166).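 Further: cells grown under basal conditions without added stimulus; test concentration not given here.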 Particulars: RPMI8226 myeloma viability, higher = more signal.
The nature of experiment [8]: JC-1 mitochondrial signal, unstimulated HepG2 cells – cell-based, JC-1 fluorescence, 24 h, 100 nL compound, profiling panel (AID 1167). Further: test concentration not given here. Particulars: HepG2 mitochondrial potential, higher = more signal.
The nature of experiment [9]: JC-1 mitochondrial signal, unstimulated adipocytes – cell-based, JC-1 fluorescence, 3T3-L1 adipocytes, 24 h, 100 nL compound, profiling panel (AID 1168). Further: test concentration not given here. The settings on record: JC-1 mitochondrial fluorescence, higher = more signal, called active from +8 up or from −8 down.
A short description of experiment [10]: JC-1 mitochondrial signal, unstimulated myeloma cells – cell-based, JC-1 fluorescence, RPMI8226, 24 h, 100 nL compound, profiling panel (AID 1169). Further: test concentration not given here. Particulars: JC-1 mitochondrial potential fluorescence, higher = more signal.
Experiment [11] can be described thus: JC-1 mitochondrial signal, unstimulated MM1S myeloma – cell-based, JC-1 fluorescence, 24 h, 100 nL compound, profiling panel (AID 1170). Further: test concentration not given here. The settings on record: MM1S mitochondrial potential, higher = more signal.
Experiment [12] can be described thus: resazurin metabolic signal in A549 cells – cell-based, resazurin fluorescence, 24 h, PK04 Diversity Set, profiling panel (AID 1171). Further: test concentration not given here. The settings on record: A549 viability, higher = more signal, called active from +8 up or from −8 down.
Experiment [13] in a line: resazurin metabolic signal in HepG2 cells – cell-based, resazurin fluorescence, 24 h, PK04 Diversity Set, profiling panel (AID 1172). Further: test concentration not given here. The settings on record: HepG2 viability, higher = more signal. In general terms: The colour change of resazurin is a common sign of viable cells or microbes.
Experiment [14] can be described thus: budding yeast growth changes without added modifier – OD600, strain BY4716, 24 h, basal condition, primary screen (AID 1173). Particulars: S. cerevisiae BY4716 growth, OD600, 24 h; higher = more signal, called active from +8 up or from −8 down.
Experiment [15] can be described thus: viability profiling in MM1S myeloma cells – cell-based, resazurin fluorescence, basal, 24 h, PK04 Diversity Set, profiling panel (AID 1174). Further: test concentration not given here. Particulars: higher = more signal, called active from +8 up or from −8 down.
Experiment [16] deals with Dihydroorotate dehydrogenase (quinone), mitochondrial (Plasmodium falciparum (isolate 3D7)) (UniProt Q08210). Briefly: inhibition of P. falciparum DHODH – biochemical, C-terminal His tag, absorbance 600 nm, primary screen (AID 1175).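 Further: recombinant parasite enzyme with a five histidine tag at its C terminus; test concentration not given here.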 The settings on record: PfDHODH enzyme, DCIP absorbance 600 nm; higher = more signal, called active from +8 up or from −8 down.
Experiment [17] can be described thus: growth modulation of vineyard yeast isolate – strain RM11-1a, OD600, basal, 24 h, primary screen (AID 1177).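 Further: cultures grown under basal conditions with no added stressor; test concentration not given here.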 The settings on record: S. cerevisiae RM11-1a growth, OD600, 24 h; higher = more signal, called active from +8 up or from −8 down.
A short description of experiment [18]: growth of efflux-deficient E. coli DRC39 – strain DRC39, OD650, 24 h, E. coli filamentation inducers, primary screen (AID 1178).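 Further: growth measured as culture turbidity by optical density at 650 nm; test concentration not given here.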 Particulars: E. coli DRC39 acrAB, higher = more signal, called active from +8 up or from −8 down.
The nature of experiment [19]: growth of efflux-deficient E. coli DRC39 – strain DRC39, OD650, 48 h, E. coli filamentation inducers, primary screen (AID 1179).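 Further: screen aims at cell division blockers that make cells filament.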 The settings on record: E. coli DRC39 delta-acrAB growth, higher = more signal, called active from +8 up or from −8 down.
A short description of experiment [20]: viability profiling in RPMI8226 myeloma cells – cell-based, resazurin fluorescence, basal, 24 h, PK04 Diversity Set, profiling panel (AID 1180).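 Further: RPMI8826 multiple myeloma cell line at 5000 cells per well; test concentration not given here.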 The settings on record: higher = more signal.

Calls of active or inactive are those of the source.

Chain of NADPH oxidase 5 (Homo sapiens) (Q96PH1 whole entry, looked up): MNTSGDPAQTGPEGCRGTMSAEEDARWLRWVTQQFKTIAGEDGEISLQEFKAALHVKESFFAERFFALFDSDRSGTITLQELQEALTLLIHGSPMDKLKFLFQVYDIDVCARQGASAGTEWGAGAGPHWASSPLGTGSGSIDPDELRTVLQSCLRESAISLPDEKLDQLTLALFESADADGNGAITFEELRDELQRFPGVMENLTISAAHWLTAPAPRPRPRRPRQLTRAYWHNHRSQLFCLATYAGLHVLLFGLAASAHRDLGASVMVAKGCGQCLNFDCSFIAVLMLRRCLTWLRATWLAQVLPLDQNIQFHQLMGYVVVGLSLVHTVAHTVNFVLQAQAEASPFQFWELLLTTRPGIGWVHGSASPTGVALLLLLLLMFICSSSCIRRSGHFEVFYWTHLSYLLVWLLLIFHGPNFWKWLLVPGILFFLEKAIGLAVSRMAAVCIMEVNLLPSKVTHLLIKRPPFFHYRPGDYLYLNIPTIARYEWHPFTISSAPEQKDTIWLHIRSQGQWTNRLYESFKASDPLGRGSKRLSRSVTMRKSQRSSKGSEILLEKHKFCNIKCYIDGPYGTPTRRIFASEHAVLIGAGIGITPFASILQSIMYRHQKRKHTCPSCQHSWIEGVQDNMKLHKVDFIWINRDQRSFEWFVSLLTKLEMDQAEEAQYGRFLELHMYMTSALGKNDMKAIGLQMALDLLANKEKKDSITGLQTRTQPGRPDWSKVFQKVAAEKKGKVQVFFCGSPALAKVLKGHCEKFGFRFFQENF
Chain of Dihydroorotate dehydrogenase (quinone), mitochondrial (Plasmodium falciparum (isolate 3D7)) (Q08210 whole entry, looked up): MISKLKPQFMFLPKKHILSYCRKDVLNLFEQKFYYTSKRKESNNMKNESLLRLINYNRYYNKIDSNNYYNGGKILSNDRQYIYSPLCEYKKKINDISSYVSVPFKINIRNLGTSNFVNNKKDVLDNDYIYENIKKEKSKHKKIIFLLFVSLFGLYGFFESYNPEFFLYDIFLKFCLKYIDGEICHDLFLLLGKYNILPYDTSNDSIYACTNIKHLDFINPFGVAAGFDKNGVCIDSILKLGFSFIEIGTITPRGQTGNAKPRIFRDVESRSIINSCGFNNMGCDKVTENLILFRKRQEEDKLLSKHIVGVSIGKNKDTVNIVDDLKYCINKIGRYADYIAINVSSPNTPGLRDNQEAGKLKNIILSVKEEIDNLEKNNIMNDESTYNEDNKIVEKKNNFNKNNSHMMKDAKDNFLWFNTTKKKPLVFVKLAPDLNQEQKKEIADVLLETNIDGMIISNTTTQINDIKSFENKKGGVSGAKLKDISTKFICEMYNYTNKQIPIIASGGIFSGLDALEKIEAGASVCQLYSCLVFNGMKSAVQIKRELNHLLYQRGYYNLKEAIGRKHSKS
Chain of NADPH oxidase 4 (Homo sapiens) (Q9NPH5 whole entry, looked up): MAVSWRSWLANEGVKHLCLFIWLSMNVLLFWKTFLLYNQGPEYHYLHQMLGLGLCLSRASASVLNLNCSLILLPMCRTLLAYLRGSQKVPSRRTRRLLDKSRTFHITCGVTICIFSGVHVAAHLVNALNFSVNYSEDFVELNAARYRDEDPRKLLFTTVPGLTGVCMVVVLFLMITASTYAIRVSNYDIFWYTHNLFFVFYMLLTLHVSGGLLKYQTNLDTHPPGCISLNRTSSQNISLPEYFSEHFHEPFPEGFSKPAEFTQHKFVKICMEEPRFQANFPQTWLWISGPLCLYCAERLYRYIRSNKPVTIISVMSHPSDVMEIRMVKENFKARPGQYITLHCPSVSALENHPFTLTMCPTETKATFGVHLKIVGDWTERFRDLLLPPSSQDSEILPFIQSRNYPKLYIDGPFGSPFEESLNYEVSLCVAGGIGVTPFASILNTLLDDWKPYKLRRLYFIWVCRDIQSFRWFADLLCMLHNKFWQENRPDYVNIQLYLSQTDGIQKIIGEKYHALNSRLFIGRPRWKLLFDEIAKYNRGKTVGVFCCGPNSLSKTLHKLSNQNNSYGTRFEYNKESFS

As to `CC(C)C(CO)N1C(=O)[C@@H]2[C@H]3C(=O)OCC=C[C@H]3OC23C=CCN(Cc2ccccc2)C(=O)[C@@H]13` (stereo not given in full), the z-score is 0.118 (inactive) in experiment [1]; 1.61 in [2]; -0.769 in experiment [3]; 0.651 in experiment [4]; -0.384 in experiment [5]; 0.33 in experiment [6]. For the same compound, the z-score in experiment [7] was 0.0894; in experiment [8] it was 0.341; in experiment [9] it was 0.232 (inactive); in [10], 0.159; in experiment [11], 1.96; in experiment [12], -0.077 (inactive). Further, the z-score in experiment [13] is 0.25; in [14] it was -1.57 (inactive); in [15] it was 0.699 (inactive); in experiment [17] it was -0.752 (inactive); in [18] it was 1.53 (inactive); in experiment [19] it was 1.03 (inactive). In experiment [20], this compound came in with a z-score of 0.359. The composite z-score in [16] is -0.429 (inactive).

Take `C=CCC(OC(C)=O)[C@@H]1[C@@H](N(Cc2cc3ccccc3o2)C(=O)c2ccc(-c3ccccc3)cc2)c2cc(OCCCO)ccc2N1C(=O)c1ccc(-c2ccccc2)cc1` (stereo not given in full): the z-score in experiment [1] is -1.13 (inactive); in experiment [2], 0.786; in [3], 0.0525; in experiment [4], 0.893; in experiment [5], 0.249; in experiment [6], 0.402. Also, the z-score was -0.777 in [7]; 3.06 in experiment [8]; 0.604 (inactive) in [9]; -0.557 in experiment [10]; 0.511 in [11]; 1.15 (inactive) in experiment [12]. Further, the z-score was 0.634 in [13]; 0.18 (inactive) in [14]; 1.28 (inactive) in experiment [15]; 0.975 (inactive) in [17]; 1.47 (inactive) in experiment [18]; 1.07 (inactive) in experiment [19]. For the same compound, in experiment [20], the z-score stood at 0.996. Also, the composite z-score in experiment [16] is 0.192 (inactive).

As for `C=C(COC)/C(=C/C[C@H](OC(C)=O)c1ccc(CO)o1)c1cnc2ccccc2c1`, the z-score is 0.615 (inactive) in experiment [1]; 0.915 in experiment [2]; 0.283 in experiment [3]; 0.788 in [4]; -0.957 in experiment [5]; -1.42 in experiment [6]. Besides, the z-score in experiment [7] is -0.182; in experiment [8], 0.117; in experiment [9], 0.411 (inactive); in experiment [10], 0.624; in experiment [11], -0.271; in experiment [12], 0.445 (inactive). Moreover, the z-score was 0.441 in experiment [13]; -1.24 (inactive) in [14]; 1.04 (inactive) in experiment [15]; -0.819 (inactive) in experiment [17]; 1.48 (inactive) in experiment [18]; 0.383 (inactive) in experiment [19]. Besides, the z-score in [20] is 0.981. Further, the composite z-score in [16] was -7.31 (inactive).

Consider `CC(C)CNC(=O)[C@@H]1c2ccccc2C(=O)N(Cc2ccc(OC(F)(F)F)cc2)[C@H]1c1ccc(CO)cc1`, for which the z-score in experiment [1] was 0.925 (inactive); in [2] it was 1.57; in experiment [3], 2.26; in experiment [4], 0.18; in experiment [5], 0.442; in experiment [6], -0.201. Also, the z-score in [7] is 0.351; in [8], 2.64; in experiment [9], 1.08 (inactive); in experiment [10] it was 0.417; in experiment [11], -0.881; in [12], 1.31 (inactive). For the same compound, the z-score in experiment [13] was 0.867; in experiment [14], -1.78 (inactive); in [15], 1.33 (inactive); in experiment [17], -2.73 (inactive); in experiment [18], 1.38 (inactive); in [19] it was 1.5 (inactive). In [20], this compound showed a z-score of 1.13. The composite z-score in experiment [16] was -0.876 (inactive).

For the compound `O=C(N1CCCCC1)[C@@]1(Cc2ccccc2)N=C(c2ccc(OCCCO)cc2)O[C@H]1c1ccccc1`, the z-score is 0.489 (inactive) in experiment [1]; -0.326 in experiment [2]; -1.51 in experiment [3]; 1.33 in [4]; -2.47 in [5]; -3.48 in [6]. The z-score in [7] was -3.78; in experiment [8] it was -1.61; in experiment [9], 0.804 (inactive); in [10], -0.982; in [11], -2.56; in [12], 0.935 (inactive). The z-score in [13] is 0.569; in experiment [14], -0.635 (inactive); in experiment [15] it was -3.06 (inactive); in experiment [17] it was 0.895 (inactive); in experiment [18], 1.97 (inactive); in [19], 0.242 (inactive). This compound returned a z-score in experiment [20] of -5.21. For the same compound, the composite z-score in experiment [16] is 0.31 (inactive).

With `C=C(CCCC)/C(=C/C[C@H](OC(=O)c1ccncc1)c1ccc(CO)o1)c1cnc2ccccc2c1`, the z-score was 1.15 (inactive) in experiment [1]; 0.737 in experiment [2]; 0.942 in experiment [3]; 0.87 in [4]; -0.76 in experiment [5]; -2.31 in experiment [6]. Also, the z-score is 0.117 in experiment [7]; 0.265 in experiment [8]; 1.03 (inactive) in [9]; 0.519 in experiment [10]; -0.656 in experiment [11]; 0.274 (inactive) in experiment [12]. In addition, the z-score in experiment [13] was 0.921; in experiment [14] it was -1.7 (inactive); in experiment [15], 0.511 (inactive); in experiment [17] it was -0.716 (inactive); in experiment [18], 1.67 (inactive); in [19], 1.01 (inactive). Further, the z-score in experiment [20] amounted to 0.874. The composite z-score in experiment [16] was -6.96 (inactive).

In the case of `C=CCN1C(=O)[C@@]2(O[C@@H](CCO)[C@H]([Si](C)(C)c3ccc(OC)cc3)[C@H]2C)c2cc(N(C=O)c3ccccc3)ccc21`, the z-score is 0.638 (inactive) in experiment [1]; -0.174 in [2]; -3.16 in [3]; 0.412 in experiment [4]; -4.73 in [5]; -2.68 in experiment [6]. The z-score is -4.39 in [7]; -2.22 in [8]; 1.53 (inactive) in experiment [9]; -1.05 in experiment [10]; -2.14 in experiment [11]; -4.7 (inactive) in experiment [12]. Moreover, the z-score was -6.2 in [13]; -0.425 (inactive) in [14]; -8.88 (active) in experiment [15]; -0.592 (inactive) in experiment [17]; 2.62 (inactive) in experiment [18]; 1.81 (inactive) in experiment [19]. The z-score in experiment [20] is -6.21. Also, the composite z-score in [16] is -0.459 (inactive).

Turning to `O=C(NO)[C@]1(Cc2ccccc2)N=C(c2ccc(OCCCO)cc2)O[C@@H]1c1ccccc1`, the z-score in [1] is 0.551 (inactive); in experiment [2], 2.06; in experiment [3], 1.86; in experiment [4], 1.33; in experiment [5], 1.18; in [6], 1.87. For the same compound, the z-score in experiment [7] is -0.459; in experiment [8], 1.59; in experiment [9], 1.3 (inactive); in experiment [10], -0.737; in [11], 1.02; in experiment [12], 1.02 (inactive). For the same compound, the z-score in experiment [13] is 1.47; in [14], -2.78 (inactive); in [15], 1.41 (inactive); in experiment [17], -4.43 (inactive); in [18], 2.26 (inactive); in experiment [19], 2.18 (inactive). Also, the z-score in experiment [20] is 0.963. Besides, the composite z-score in experiment [16] was 0.461 (inactive).
